# Source: PubChem (National Center for Advancing Translational Sciences (NCATS))
# An excerpt weighted towards active compounds, which were near 8.7% of everything screened.
# JMJD2A Tudor inh – JMJD2A Tudor domain (human) inhibition; O75164; AlphaScreen JMJD2A-Tudor / H3K4me3 peptide binding; Potency, µM (highest dose often 114 µM), usual class: inhibitors; actives 4.4% (n = 390,000); AID 504339; note: nearly all actives have a fitted effect of over 50% in size
# Target sequence (O75164 whole entry, looked up, the tested form may be a part): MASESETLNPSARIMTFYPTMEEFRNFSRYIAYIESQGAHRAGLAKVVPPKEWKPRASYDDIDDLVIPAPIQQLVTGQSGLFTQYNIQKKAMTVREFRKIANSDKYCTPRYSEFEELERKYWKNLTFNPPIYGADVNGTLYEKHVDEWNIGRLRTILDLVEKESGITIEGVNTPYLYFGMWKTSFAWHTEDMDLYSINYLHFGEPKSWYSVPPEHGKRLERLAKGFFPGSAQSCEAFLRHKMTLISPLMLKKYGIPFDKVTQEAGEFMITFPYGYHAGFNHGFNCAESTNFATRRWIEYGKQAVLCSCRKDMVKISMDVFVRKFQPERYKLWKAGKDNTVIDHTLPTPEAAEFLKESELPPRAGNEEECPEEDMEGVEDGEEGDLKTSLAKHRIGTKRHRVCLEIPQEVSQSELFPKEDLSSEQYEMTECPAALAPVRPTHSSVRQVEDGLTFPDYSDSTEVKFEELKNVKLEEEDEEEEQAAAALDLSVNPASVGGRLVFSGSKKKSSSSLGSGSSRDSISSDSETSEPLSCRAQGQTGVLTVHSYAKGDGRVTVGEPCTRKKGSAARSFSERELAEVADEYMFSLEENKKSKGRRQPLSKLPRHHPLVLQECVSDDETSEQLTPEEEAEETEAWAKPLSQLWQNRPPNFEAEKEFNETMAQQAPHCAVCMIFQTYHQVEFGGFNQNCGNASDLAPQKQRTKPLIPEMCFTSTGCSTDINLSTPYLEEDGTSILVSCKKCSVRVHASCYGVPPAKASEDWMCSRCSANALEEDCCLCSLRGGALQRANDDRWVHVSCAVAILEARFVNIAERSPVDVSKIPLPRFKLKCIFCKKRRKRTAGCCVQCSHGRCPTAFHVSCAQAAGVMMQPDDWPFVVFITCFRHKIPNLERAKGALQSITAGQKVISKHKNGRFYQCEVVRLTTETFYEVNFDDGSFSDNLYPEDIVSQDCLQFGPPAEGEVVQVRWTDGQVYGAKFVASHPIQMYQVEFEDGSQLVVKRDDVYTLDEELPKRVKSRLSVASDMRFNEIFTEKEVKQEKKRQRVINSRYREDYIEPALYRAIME
# G9a inh – G9a (human) methyltransferase inhibition | AID 504332 | Potency, µM (top dose mostly 102 µM), hits mostly inhibitors | actives 8.8% (n = 350,000) | G9a H3K9 monomethylation, AlphaScreen, 2 h | Q96KQ7; note: nearly all actives have a fitted effect of over 75% in size
#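 G9a (20 nM) preincubated 15 min RT with compounds, then 500 nM biotinylated H3K9 peptide and 20 uM SAM added; 2 h RT reaction. Monomethyl-H3K9 product detected by AlphaScreen with anti-H3K9me1 antibody, streptavidin donor and anti-rabbit IgG acceptor beads.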
# BAZ2B inh – inhibitors of human BAZ2B bromodomain. Q9UIF8. AlphaScreen BAZ2B-H3K14Ac peptide displacement. Potency, µM (titrated, usually from 114 µM), hits mostly inhibitors. actives 4.4% (n = 360,000). AID 504333; note: nearly all actives have a fitted effect of over 60% in size
#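 AlphaScreen displacement: compounds (up to 110uM) incubated 30 min at room temperature with a preformed 50 nM BAZ2B/50 nM biotinylated H3K14Ac peptide complex in PBS pH 7.4 with Tween-20. Donor and acceptor beads at 10 ug/mL final added, 20 min light-protected before reading.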
# ALOX12 inh – ALOX12 (human) lipoxygenase inhibition; P18054; purified 12hLO, xylenol orange hydroperoxide absorbance; Potency, µM (top dose mostly 108 µM), actives largely listed as inhibitors; actives 1.1% (n = 580,000)
#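 Purified human 12hLO (150 nM final) in 25 mM Hepes, 0.01% Triton X-100, pH 7.0 was preincubated 15 min at room temperature with compound. Then 40 uM arachidonic acid was added, 30 min. Hydroperoxide was read by Fe-XO absorbance ratio 573/405 nm.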
# HP1b chromo inh – HP1-beta chromodomain-methylated histone interaction inhibition; P83916; AlphaScreen HP1-beta / biotin-H3K9me3 peptide binding; Potency, µM (titrated, usually from 114 µM), usual class: inhibitors; actives 0.56% (n = 390,000); AID 540317; note: nearly all actives have a fitted effect of over 70% in size
#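 HP1-beta protein (50 nM final) preincubated 30 min at room temperature with biotinylated H3(1-18)K9me3 peptide (50 nM) in PBS pH 7.4, 0.01% Tween-20, then compound added for 30 min. AlphaScreen streptavidin donor/nickel chelate acceptor beads (10 ug/mL final), 30 min dark, luminescence read.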
# Sfp PPTase inh – blocks B. subtilis Sfp PPTase activity. Potency, µM, actives largely listed as inhibitors. AID 1490. Q9F4F7. actives 3.5% (n = 310,000). Biochemical Sfp PPTase activity, qHTS;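 note: the enzyme is Sfp with the accession as filed and its product quenches rhodamine fluorescence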
#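 Buffer: 50 mM Hepes-Na pH 7.6, 10 mM MgCl2, 0.01% Nonidet P-40, 0.01% BSA. Enzyme 15 nM, pre-exposed to compound 15 min; substrates then added and fluorescence change tracked over 30 min.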
# A number is an active result; 0 = inactive; ? = inconclusive; - = no result shown; [ ] = another dose, or the depositor's remark. Calls come from the whole dose curve; as a rule, active = well fitted curve in the direction sought with a large enough effect; inconclusive = small, poorly fitted or top-dose-only effect, or another doubt; inactive = no such curve, though single readings can be large; an effect the other way counts as inactive or inconclusive.
SMILES,JMJD2A Tudor inh,G9a inh,BAZ2B inh,ALOX12 inh,HP1b chromo inh,Sfp PPTase inh
Cc1ccc(-n2ncc3c(NNC(=O)c4ccco4)ncnc32)c(C)c1,0,0,0,0,0,0
COc1ccc(-c2[nH]ncc2-c2ccc3c(c2)OCCO3)c(O)c1,?,0,?,?,0,0
Oc1c(C(c2ccccc2)N2CCOCC2)ccc2ccccc12 (stereo unspecified),10µM,-,-,?,14µM,-
CNS(=O)(=O)c1ccc(CN2CCC3(CCNCC3)C2)cc1,-,-,-,0,-,-
COc1ccc(NC(=O)N/C=C/c2ccc(Cl)cc2)cc1,0,20µM,0,?,0,0
Cc1oc(-c2nc(C#N)c(NC3CC3)o2)cc1S(=O)(=O)N(C)C,-,-,-,0,-,-
CNC(=O)/C(C#N)=C/c1cn(CC(=O)NCc2ccco2)c2ccccc12,0,0,0,?,0,0
COc1cc2c(cc1OC)C1=C(C#N)CCC(=NC(=O)c3ccco3)N1CC2,0,0,0,0,0,0
O=C(CSc1nc(-c2ccccc2)ns1)NCC1CCCO1 (stereo unspecified),0,22µM,0,0,0,35µM
Cc1nc(C(=O)N2CCc3c([nH]c4ccccc34)C2c2ccccn2)cs1 (stereo unspecified),0,0,0,0,0,0
O=C(O)c1ccc2c(=O)n(-c3ccc(F)c(Cl)c3)c(=S)[nH]c2c1,0,?,0,?,0,0
COc1ccc(/C=C/C(=O)c2ccc(O)cc2)cc1,?,0,?,0,0,0
Cc1cc(O)cc(=O)n1-c1ccc(OC(F)F)cc1,-,-,-,0,-,-
CCCc1sc(C(=O)Nc2ccccc2O)cc1CC,-,-,-,13µM,-,-
O=C(CCc1ncc(-c2ccccc2Cl)o1)Nc1ccc(F)cc1,-,-,-,0,-,-
CCn1c(SCC(=O)N2CCN(c3ccccc3)CC2)nnc1-c1ccncc1,-,1.78µM,0,-,-,0
COc1ccc(-c2nnc3ccc(SCC(=O)N4CCN(c5ccccc5)CC4)nn23)cc1,?,-,-,31.6µM,0,-
OC(COC(c1ccc(Cl)cc1)c1ccc(Cl)cc1)CN1CCN(c2ccccn2)CC1 (stereo unspecified),?,?,50.1µM,?,0,0
COc1ccc(-c2nc(C)nc3c2CCN(C(=O)c2ccccn2)CC3)cc1,-,-,-,0,-,-
O=C(O)Cn1c(P(=O)(O)c2ccccc2)nc2ccccc21,35.5µM,31.6µM,?,?,0,0
CC[n+]1cc(-c2ccccc2)nc(N2CCOCC2)n1,32µM,10µM,0,?,0,0
CCN(CC)CCNc1ncnc2c1oc1nc(C)c3c(c12)CC(C)(C)OC3,-,-,-,0,-,-
COc1ccc(C(C)NC(=O)c2noc(-c3ccc(C)cc3)n2)cc1OC (stereo unspecified),-,-,-,0,-,-
COc1ccc(CCNC(=O)c2c(Nc3ccccc3C)sc(C(=O)c3ccccc3)c2N)cc1OC,?,8.9µM,?,0,0,-
Clc1cccc(C2Nc3cccc4cccc(c34)N2)c1,?,-,?,3.5µM,?,0
SMILES,JMJD2A Tudor inh,G9a inh,BAZ2B inh,ALOX12 inh,HP1b chromo inh,Sfp PPTase inh
O=C(CSc1nc2ccccc2s1)NNC(=S)Nc1ccc(Cl)cc1,0,40µM,0,0,0,0
CC1=C(C(=O)OCc2ccc3c(c2)OCO3)C(c2c(F)cccc2Cl)CC(=O)N1 (stereo unspecified),-,-,-,0,-,-
Cc1ccc(NC(=O)N2CCCC(c3nccn3Cc3ccncc3)C2)cc1C (stereo unspecified),-,-,-,0,-,-
O=C(CN1C(=O)C(c2ccccc2)Oc2cccnc21)NCc1ccccc1F (stereo unspecified),20µM,0,0,0,0,0
COC1=C(Nc2ccc(O)cc2)C(=O)c2ccccc2C1=O,45µM,28µM,40µM,?,50µM,?
CCCOc1ccc(C(=O)Nc2cc(-c3nn4c(C)nnc4s3)ccc2C)cc1,39.8µM,0,0,0,0,0
CCCCOC(=O)C(C)Oc1ccc2c(=O)c(-c3ccccc3OC)coc2c1 (stereo unspecified),-,-,-,0,-,-
COc1ccc2c(=O)c3c(=O)n(Cc4ccco4)c(-c4ccc(C)cc4)nc3oc2c1,89.1µM,?,?,?,0,25.1µM
Cc1ccc(-c2cc(-c3n[nH]c(=S)o3)c3ccccc3n2)cc1,?,?,?,2.2µM,0,0
Cc1cc(C)cc(NC(=O)c2cnn(-c3ccc(C)c(C)c3)c2C2CCNCC2)c1,0,?,0,?,0,-
CCOc1cc(N2CCOCC2)c(OCC)cc1NC(=O)c1ccc2ncsc2c1,0,0[12.7 µM],0,?,0,-
Cc1cc(C)n(Cc2ccc(C(=O)Nc3ccc(Br)cc3C)o2)n1,0,0,0,35.5µM,0,0
O=[N+]([O-])c1ccc2nc(-c3ccccc3)oc2c1,0,39.8µM,0,0,0,0
O=C1c2ccccc2-c2onc3ccc(N4CCCC4)c1c23,?,10µM,14.1µM,?,20µM,39.8µM
CCOc1ccc(-n2c(Cc3cc(=O)[nH]c(=O)[nH]3)nnc2SCC(=O)NC2CCCC2)cc1,0,?,0,?,0,0
COc1ccc2c(=O)cc(-c3ccc(O)cc3)oc2c1,-,-,-,-,-,0
COc1ccc(NC(=O)c2ccc(CN3CCc4ccccc4C3)cc2)cc1OC,0,71µM,0,0,0,0
Cc1n[nH]c(=O)n1-c1ccc(C(C)(C)C)cc1,0[11.4 µM],0,0,0,0,0
N#C/C(=C\c1ccc(OCc2ccccc2)cc1)C(N)=O,14µM,0,0,0,?,0
COc1ccc(NC(=O)c2cc(-c3ccco3)on2)cc1OC,0,50µM,0,0,0,0
Clc1ccccc1-c1nc(-n2ccnc2)c2ccccc2n1,-,0[0.501 µM],-,56µM,-,0
CN(C)CCCn1c(-c2ccc(COc3ccc(Br)cc3)o2)n[nH]c1=S,-,-,-,14.1µM,-,-
COc1ccc(/C=C2\S/C(=N/S(=O)(=O)c3cccs3)NC2=O)cc1,0,?,-,39.8µM,0,0
Cc1cc(OCCN2CCOCC2)c(C)c2c1CC[C@@H]([C@H](C)C(=O)N1CCCCC1)C2,-,-,-,0,-,-
Cc1cc(C(=O)N[C@@H]2C[C@H](COc3ccc(S(C)(=O)=O)cc3)[C@@H](O)[C@H]2O)nn1C,-,-,-,0,-,-
CCn1cc(CN2C[C@@H](COC)[C@H](C(=O)N(C)C)C2)cn1,-,-,-,0,-,-
Cc1nc2cc(NC(=O)c3nn(Cc4ccccc4)c(=O)c4ccccc34)ccc2o1,-,-,-,0,-,-
CCN(CC)CCOC(=O)CCc1cccc2ccccc12,28µM,7.9µM,?,?,0,0
CCCCC1(C)OC(=O)C(=Cc2ccc(-c3ccc(Cl)c(C(=O)O)c3)o2)C(=O)O1 (stereo unspecified),0,-,0,0,0,45µM
Cc1ccc(-c2nnc([C@H]3CCN(C(=O)NC4CCCCC4)C3)o2)cc1,-,-,-,0,-,-
